The structures appear in SMILES notation. Screen size: about 52,000 compounds; about 4,300 (8.3%) were called active. The sample holds actives, similar compounds and a random draw of the others, so the mix is not that of the screen. No stated cut-off is given here; in the data, active means survival mostly below about 52% (no sharp cut-off); inactive means mostly above about 56%.

This assay concerns DeltatarO mutant. As to the kind of experiment: growth inhibition of S. aureus wild type versus tarO mutant, primary screen, teichoic acid synthesis inhibitors, RN4220, OD600 (AID 463173). The note with it: OD600, 18 h, stronger effect = lower value, screened at 18.75 µg/mL (by protocol).
For the compound `O=C(NCc1ccco1)C(c1ccco1)N(C(=O)Cn1nnc2ccccc21)c1ccccc1` (stereo not drawn), the survival is 65% (inactive).
Next, `CN(C)CCNC(=O)c1ccc(Cn2c(SCc3ccc(F)cc3)nc3cccnc32)cc1`: 131% (inactive); `COc1ccccc1CNS(=O)(=O)c1ccc2c(c1)CC(C)N2C(C)=O` (stereo not drawn): 71% (inactive); `COc1cc(NC(=O)c2cc3ccccn3n2)cc(OC)c1OC`: 69% (inactive).
Next, `O=C(CN1C(=O)CCc2cc(S(=O)(=O)N3CCCCC3)ccc21)NCc1ccc(Cl)cc1`: 78% (inactive); `CCOc1ccc(S(=O)(=O)Nc2cccc(-c3ccc(N4CCC(C)CC4)nn3)c2)cc1`: 86% (inactive).
Next, `CCOC(=O)c1cnc(NCc2ccc(OC)cc2OC)c2ccccc12`: 86% (inactive); `COC(=O)c1cc2sccc2n1Cc1ccc(F)cc1Cl`: 65% (inactive).
Consider `CC(=O)Nc1nonc1-c1nnc(SCc2ccccc2F)n1C`, for which the survival was 46% (inactive).
Next, `CCC(CC)C(=O)Nc1cc(-c2nc3cccnc3s2)ccc1C`: 57% (active); `COc1cc(OC)cc(C(=O)Oc2c(Sc3ccccc3)c(C)nn2C(C)(C)C)c1`: 43% (active).
`Cc1ccc(S(=O)(=O)NCCc2nnc3ccc(SCc4ccccc4F)nn23)cc1`: the survival is 76% (inactive).
Next, `Cc1cc(C)cc(NC2=CC(c3cccc(F)c3)N(c3cc(C)cc(C)c3)C2=O)c1` (stereo not drawn): 87% (inactive); `CCn1cc(CNC(=O)c2cc(-c3ccc(C)c(C)c3)nc3ccccc23)c(C)n1`: 123% (inactive); `O=C(N1CCCC1)N1c2ccccc2Sc2ccccc21`: 111% (inactive).
Next, `COc1cc(Cl)c(C)cc1Nc1nc2ccccc2nc1NS(=O)(=O)c1ccccc1`: 116% (inactive); `COc1ccccc1CNS(=O)(=O)c1cc(Br)cc2c1N(C(C)=O)C(C)C2` (stereo not drawn): 53% (inactive); `CC(C)CCn1c(=O)c2sccc2n2c(CCCC(=O)NC(C)C)nnc12`: 96% (inactive).
To `Cc1cc(Cl)ccc1NC(=O)C1CCN(c2nnc(-n3c(C)ccc3C)s2)CC1` belongs 88% (inactive); to `Cc1ccc(C)c(N2CCN(CCCNC(=O)c3ccc4nc(N5CCC(C)CC5)sc4c3)CC2)c1`, 4% (active); to `c1ccc(CNc2nnnn2-c2ccccc2)cc1`, 93% (inactive).
For the compound `CCc1nn(Cc2cccc(F)c2)c(=O)c2cc3cc(C)ccc3n12`, the survival is 40% (active).
Next, `CN(C)S(=O)(=O)c1ccc(C(=O)NCCSc2c(-c3ccc(Cl)cc3)[nH]c3ccccc23)cc1`: 67% (inactive).
To `Cc1oc2ncnc(N3CCCCC3)c2c1C(=O)NCC1CCN(Cc2cccc(F)c2)CC1` belongs -5% (active); to `CCOC(=O)c1cccc(NC(=O)N2CC(CC)Oc3ccccc32)c1` (stereo not drawn), 54% (inactive).
To `Cc1sc2c(c1C)c(=O)n(Cc1ccccc1)c(=O)n2Cc1ccc(F)cc1` belongs 109% (inactive); to `O=C(COc1ccccc1)Nc1ccccc1OCc1cc(=O)n2ccccc2n1`, 78% (inactive); to `CC(=O)c1ccc(S(=O)(=O)N2CCn3cccc3C2c2ccccc2F)cc1` (stereo not drawn), 82% (inactive).
Regarding `CCCOc1ccc(C(=O)N(Cc2ccc(Cl)cc2)Cc2ccco2)cc1`, the survival is 50% (inactive).
To `Cc1ccc(CSc2oc(-c3cccs3)nc2S(=O)(=O)c2ccccc2)cc1` belongs 65% (inactive); to `Cc1ccc(Cc2c(C)nc3nc(SCC(=O)NC4CCC(C)CC4)nn3c2C)cc1` (stereo not drawn), 131% (inactive); to `COc1ccc(OC)c(NC(=O)C2=C(C)C(=O)OC23CCCCCC3)c1`, 131% (inactive).
Next, `O=C(COCc1cc(-c2cccs2)on1)Nc1cccc(O)c1`: 0% (active).
Next, `Cc1cc(=O)[nH]c2nnc(SCCC(C)C)n12`: 73% (inactive).
In the case of `CCOC(=O)C1CCN(C(=O)c2ccc3c(=O)n4nc(Nc5cc(C)ccc5C)sc4nc3c2)CC1`, the survival is 84% (inactive).
Next, `COc1ccc(N2CC(C(=O)Nc3ccccc3-c3nc(-c4ccc(C)cc4)no3)CC2=O)cc1` (stereo not drawn): 54% (active); `COc1ccc(C(=O)N2CC(C)CC(C)C2)cc1` (stereo not drawn): 98% (inactive); `CCc1cccc(C)c1NC(=O)Cn1cnc2c1c(=O)n(C)c(=O)n2C`: 74% (inactive).
To `CCOc1ccc(OCC)c(NC(=O)c2cc3ccccn3n2)c1` belongs 87% (inactive); to `COc1ccc(-c2nc3sc(CCNC(=O)c4ccccc4C)c(C)n3n2)cc1`, 77% (inactive).
Next, `COc1ccc(Cl)cc1NC(=O)Cn1ncc2c3ccccc3n(Cc3ccccc3)c2c1=O`: 125% (inactive); `Nc1nc(N)nc(COc2ccccc2)n1`: 102% (inactive).
On to `O=C(CN1C(=O)COc2ccc(S(=O)(=O)N3CCCCCC3)cc21)N1CCN(c2cccc(Cl)c2)CC1`, for which the survival was 95% (inactive).
To `O=C(NCc1ccccc1)c1cnc2sc(N3CCCC3)nn2c1=O` belongs 77% (inactive).
`COc1cc2cc(C)c(SCC(=O)N3CCN(C(=O)c4ccco4)CC3)nc2cc1OC`: the survival is 73% (inactive).
To `Cc1ccc(-c2nn(CC(=O)Nc3cccc(C(F)(F)F)c3)c(=O)c3ccccc23)cc1` belongs 31% (active); to `CCOc1ccc(N(CC(=O)Nc2cc(C)ccc2C)S(=O)(=O)c2c(C)[nH]c(=O)[nH]c2=O)cc1`, 69% (inactive); to `Clc1cccc(CNc2ncnc3c2nc2n3CCCC2)c1`, 88% (inactive).
To `Cc1ccc(NC(=O)CN2CCCN(Cc3cc(C)ccc3C)S2(=O)=O)c(Cl)c1` belongs 81% (inactive); to `Clc1ccccc1-c1nc(Nc2ccccc2)nc2ccc(Br)cc12`, 47% (active).
Next, `Cc1ccc[n+](CC(=O)c2cccs2)c1`: 106% (inactive).
Consider `CCOC(=O)c1cnc2c(C)cc(C)cc2c1Nc1cccc(C(=O)O)c1`, for which the survival is 5% (active).
To `CCc1nc2sc3c(N4CCCCC4)ncnc3c2c2c1CCCC2` belongs 175% (inactive).
Next, `CCOC(=O)c1ccc(NC(=O)C(CC)Sc2nc3ccncc3[nH]2)cc1` (stereo not drawn): 128% (inactive); `CC(C)Cn1c(-c2ccc(S(=O)(=O)N3CCCC3)cc2)csc1=Nc1ccccc1`: 58% (inactive).
To `Cc1ccc(OCC(=O)Nc2nonc2-c2ccc(Br)cc2)cc1` belongs 75% (inactive); to `Cc1ccc(SCC(=O)Nc2ccc3oc(-c4cccc(Cl)c4)nc3c2)cc1`, 72% (inactive).
As for `CC(C)(C)c1ccc(-c2nc3cc(NC(=O)c4cccc(Br)c4)ccc3o2)cc1`, the survival is 73% (inactive).
Turning to `Cc1ccc(-c2nnc(Nc3cccc(O)c3)c3ccccc23)cc1S(=O)(=O)N1CCN(C)CC1`, the survival is 97% (inactive).
For `CCc1ccc(S(=O)(=O)c2nnn3c2nc(Nc2cc(OC)cc(OC)c2)c2cc(Cl)ccc23)cc1`, the survival is 102% (inactive).
To `Cc1cc(OC(C)C(=O)Nc2cccc(-c3nc4ccccc4o3)c2)cc(C)c1Cl` (stereo not drawn) belongs 46% (active).
To `CCOC(=O)c1c(NC(=O)/C=C/c2ccc(C(C)C)cc2)sc2c1CCC2` belongs 56% (inactive); to `C=Cc1ccc(Cn2c(C)c(CNCCc3ccccc3C)c(C(=O)O)c2C)cc1`, 53% (inactive).
As to `CC(C)Sc1ncc(Cl)c(C(=O)Nc2ccc(S(=O)(=O)Nc3ncccn3)cc2)n1`, the survival was 50% (inactive).
Next, `Cc1ccc(-c2nc(C(=O)Nc3cccc(C#N)c3)c3n2CCCCC3)cc1`: 88% (inactive); `Cc1ccc(C)c(N2CCN(CCCNC(=O)c3cnn(-c4cccc(Cl)c4)c3C3CCN(C(=O)OC(C)(C)C)CC3)CC2)c1`: 52% (active).
Next, `CC(C)(C)OC(=O)N1CCC(c2c(C(=O)N3CCN(c4ccccc4)CC3)cnn2-c2ccccc2)CC1`: 81% (inactive).
To `O=C(NCc1cccs1)C1CCN(C(=O)N2CCOc3ccccc32)CC1` belongs 107% (inactive).

Source of the values: PubChem BioAssay AID463173 (ICCB-Longwood Screening Facility, Harvard Medical School, 2010).
